Experiment [1] is described as follows: P. berghei load reduction in hepatocytes – cell-based, HepG2, luciferase luminescence, HepG2 viability, primary screen (AID 624349; in the data active = parasite load remaining mostly below about 12%, no sharp cut-off; inactive = mostly above about 10%;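 note: 100% = mean of DMSO negative control wells on the same plate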). The following applies: P. berghei liver stage in HepG2, luciferase luminescence, concentration not given here; parasite load remaining: stronger effect = lower value; viability: measured here: HepG2 viability without parasites.
The nature of experiment [2]: blockers of cellular phospholipid synthesis – cell-based, LOPAC library, screen 4, primary screen (AID 1347384; call rule not given here). The following applies: animal cells, phospholipid biosynthesis inhibition screen; at 10 µM.
Experiment [3] is described as follows: growth inhibition, single agents and combos, LFS_MB_1R, cell-based, cisplatin or BGB combos, synergistic combos for chromothripsis tumors (AID 1671452).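 Note: cells exposed for 96 hours before readout.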 The conditions noted are these: LFS_MB_1R medulloblastoma cells, stronger effect = higher value.
Experiment [4] in a line: growth inhibition, single agents and combos, CRL2098, cell-based, BGB or cisplatin IC20 combos, synergistic combos for chromothripsis tumors (AID 1671454).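 Note: cells exposed for 96 h before readout; 0% = vehicle DMSO and 100% = killing by high DMSO.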 The conditions noted are these: CRL2098 osteosarcoma cells, drug combinations, stronger effect = higher value.
Experiment [5] can be described thus: growth inhibition, single agents and combos, HD-MB03, cell-based, BGB or cisplatin IC20 combos, synergistic combos for chromothripsis tumors (AID 1671455; in the data active = inhibition above about 83%;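 note: 0% = vehicle DMSO and 100% = high DMSO as cytotoxic control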). The following applies: HD-MB03 medulloblastoma cells, stronger effect = higher value.
The nature of experiment [6]: growth inhibition, single agents and combos, UWB1.289, cell-based, BGB or cisplatin combos, synergistic combos for chromothripsis tumors (AID 1671456).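 Note: cells exposed to compound for four days; 0% = vehicle DMSO and 100% = killing by high DMSO.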 The conditions noted are these: UWB1.289 ovarian carcinoma cells, stronger effect = higher value.
A short description of experiment [7]: growth inhibition, single agents and combos, LFS_MB_2R, cell-based, cisplatin combos, synergistic combos for chromothripsis tumors (AID 1671457).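 Note: cells exposed to compound for four days before readout.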 The following applies: LFS_MB_2R medulloblastoma cells, stronger effect = higher value.
Experiment [8] in a line: UWB1.289_BRCA1 ovarian cancer growth, cell-based, BGB or cisplatin combinations (AID 1671459). The following applies: UWB1.289 BRCA1 ovarian carcinoma, drug combinations, stronger effect = higher value.
A short description of experiment [9]: drug combination toxicity in non-malignant astrocytes – cell-based, BGB or cisplatin IC20 combos, cytotoxicity control for chromothriptic childhood tumor combination screen (AID 1671460).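 Note: cells exposed to compounds for 96 hours before viability readout; 0% = vehicle and 100% = killing control.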 The following applies: Human astrocytes, viability inhibition, drug combinations, at 0.5 µM, stronger effect = higher value.
Experiment [10] is described as follows: galactose survival enhancers in mitochondrial complex I cybrids – cell-based, galactose medium, ATP luminescence, primary screen (AID 1645843;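 active = z-score of at least 1.8 in each of two replicates, scored against plate mean and spread of sample wells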;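 note: positive z means more ATP and so rescue of galactose-driven cybrid death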). The following applies: complex I mutant cybrid cells, 72 h, stronger effect = higher value.
Experiment [11] is described as follows: liver-stage malaria parasite load reduction – cell-based, known kinase inhibitor set, luminescence, hepatoma host viability (AID 624392; call rule not given here;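 note: infected cells incubated roughly two days before readout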). The conditions noted are these: Plasmodium liver stage in hepatoma cells, luciferase luminescence, concentration not given here; liver cell % of control: measured here: host liver cell viability; parasite % of control: stronger effect = lower value.

A short description of experiment [12]: compounds altering viability of human ES cells (AID 493140; call rule not given here;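 note: cells exposed to compounds for four days before counting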). The following applies: human embryonic stem cell survival screen; stronger effect = higher value.
Where [13] appears, read: measured here: combination with BGB IC40, at 0.05 µM.
[14] abbreviates: measured here: combination with cisplatin, at 0.5 µM.
Setting [15] is: measured here: combination with cisplatin, at 5 µM.
[16] abbreviates: measured here: combination with BGB at IC20, at 0.5 µM.
The mark [17] stands for this setting: measured here: combination with cisplatin at IC20, at 0.5 µM.
[18] abbreviates: measured here: combo with BGB at IC20, at 0.5 µM.
[19] abbreviates: measured here: combo with cisplatin at IC20, at 0.5 µM.
Where [20] appears, read: measured here: inhibition with BGB combination, at 0.05 µM.
Where [21] appears, read: measured here: inhibition with cisplatin combination, at 0.05 µM.
Where [22] appears, read: BGB combination, concentration series, at 5 µM.
The mark [23] stands for this setting: cisplatin combination, concentration series, at 5 µM.
Setting [24] is: measured here: combo with BGB IC20.
[25] abbreviates: measured here: combo with cisplatin IC20.

Values joined by “and” are separate entries in the source; they are usually repeats but may differ in a detail not shown here. Equal entries are not always repeated. Active and inactive are the calls of the source. Cut-off read from the data, not from the text of the source, unless noted: active = inhibition above about 80%; inactive = the rest.

Broadly, the viability is a read-out of living cells in per cent, often relative to untreated cells. Regarding `O=C1NCCc2[nH]c(-c3ccncc3)cc21`, in experiment [1], the parasite load remaining was 110% (inactive) and the viability came out at 61.5%. For the same compound, the compound was classed as inactive in [2].

The inhibition is the relative decrease from the control value, in per cent. Turning to `CN(C)CCN1C(=O)c2cccc3cc(N)cc(c23)C1=O`, the inhibition is -23% (inactive) in experiment [3] (at 0.5 µM); -41.2% in [3] (setting [13]); -45% in [3] (setting [14]); 16.5% in experiment [3] (setting [15]); -63% (inactive) in [4] (at 0.5 µM); -22.2% in experiment [4] (setting [16]). The inhibition was -129% in experiment [4] (setting [17]); 1.51% (inactive) in [5] (at 0.5 µM); -11.9% in experiment [5] (setting [18]); 14.4% in [5] (setting [19]); -5.91% (inactive) in experiment [6] (at 0.5 µM); -1.98% in experiment [6] (setting [20]). For the same compound, the inhibition in experiment [6] (setting [21]) was -18.9%; in [7] (at 0.5 µM), -25.1% (inactive); in experiment [7] (setting [14]), -29.2%; in experiment [7] (setting [15]), -2.51%; in experiment [8] (setting [22]) it was 38.8%; in experiment [8] (at 0.5 µM), -2.87% (inactive). Further, the inhibition in [8] (setting [23]) is 37.9%; in experiment [9], 2.38% (inactive); in experiment [9] (setting [24]) it was -2.82%; in [9] (setting [25]), -2.98%.

As for `CCCCCCCCCCCC(CC1OC(=O)C1CCCCCC)OC(=O)C(CC(C)C)NC=O` (configuration not stated), in experiment [10], the z-score is -1.84 (inactive).

On to `O=C(O)c1ccc2c(c1)nc(Nc1cccc(Cl)c1)c1ccncc12`, for which, in [11], the liver cell % of control was 84.7% and 84.9% and 89.8%; the parasite % of control was 247% (inactive) and 142% (inactive) and 94.6% (inactive).

Regarding `Cc1ccc2nc(NCCN)c3ncc(C)n3c2c1`, the inhibition in experiment [3] (at 0.5 µM) was 1.37% (inactive); in experiment [3] (setting [13]), -13.1%; in experiment [3] (setting [14]) it was -5.04%; in experiment [3] (setting [15]), 83.6%; in experiment [4] (at 0.5 µM) it was -21.4% (inactive); in experiment [4] (setting [16]), 13.8%. The inhibition in experiment [4] (setting [17]) is -60.3%; in [5] (at 0.5 µM), -5.33% (inactive); in experiment [5] (setting [18]), -7.44%; in [5] (setting [19]) it was -1.09%; in [6] (at 0.5 µM), -4.12% (inactive); in [6] (setting [20]), -17.4%. In addition, the inhibition was -11.7% in experiment [6] (setting [21]); -14.5% (inactive) in [7] (at 0.5 µM); -10.3% in experiment [7] (setting [14]); 15.9% in [7] (setting [15]); 91.7% in [8] (setting [22]); 1.55% (inactive) in experiment [8] (at 0.5 µM). The inhibition in [8] (setting [23]) is 76.1%; in experiment [9], -0.35% (inactive); in experiment [9] (setting [24]), 0.763%; in experiment [9] (setting [25]) it was 2.83%.

For `CN(C)c1ccccc1CN1CCCN(Cc2ccccc2N(C)C)C1c1ccncc1`, the compound was classed as inactive in experiment [2].

As for `CN(C(Cc1ccc(OS(=O)(=O)c2cccc3cnccc23)cc1)C(=O)N1CCN(c2ccccc2)CC1)S(=O)(=O)c1cccc2cnccc12` (configuration not stated), the survival in [12] was 94.6 (inactive).

As for `C=CC[N+]1([C@H]2C[C@H]3[C@@H]4CC[C@H]5C[C@H](O)[C@@H](N6CCOCC6)C[C@]5(C)[C@H]4CC[C@]3(C)[C@H]2OC(C)=O)CCCC1`, in experiment [1], the parasite load remaining is 25.4% (inactive) and the viability came out at 138%. Also, in [10], the z-score is 0.25 (inactive).

As to `Nc1ccccc1NC(=O)c1ccc(CNc2nccc(-c3cccnc3)n2)cc1`, the inhibition was 42.2% (inactive) in experiment [3] (at 0.5 µM); -27.8% in experiment [3] (setting [13]); 50.9% in experiment [3] (setting [14]); 96.3% in experiment [3] (setting [15]); -11.6% (inactive) in experiment [4] (at 0.5 µM); -25.1% in experiment [4] (setting [16]). The inhibition in experiment [4] (setting [17]) was 19.9%; in experiment [5] (at 0.5 µM), 40.8% (inactive); in [5] (setting [18]), 31.4%; in experiment [5] (setting [19]), 76.7%; in [6] (at 0.5 µM), 27.8% (inactive); in experiment [6] (setting [20]), -18.3%. The inhibition in [6] (setting [21]) is -16.7%; in [7] (at 0.5 µM), 36.6% (inactive); in experiment [7] (setting [14]), 45.3%; in experiment [7] (setting [15]) it was 98.8%; in experiment [8] (setting [22]) it was 114%; in experiment [8] (at 0.5 µM), 29.1% (inactive). The inhibition in experiment [8] (setting [23]) was 120%; in experiment [9] it was 24.5% (inactive); in [9] (setting [24]) it was 21.7%; in experiment [9] (setting [25]), 17.1%.

For the origin of these results see PubChem BioAssay.
